Reference: patent US11472855, “RNA-binding protein” (Panitch Schwarze Belisario & Nadel LLP)

Legend:
hPUF_MT(F856A) = hPUF_MT(F856A) (UniProt Q14671 SEQ:1-349, F856A); assay: EMSA; conditions: tags: MBP; label: Alexa680 at 5' and 3'; ssRNA
hPUF_MT(F865A) = hPUF_MT(F865A) (UniProt Q14671 SEQ:1-349, F865A); assay: EMSA; smaller contribution than F856; conditions: tags: MBP; label: Alexa680 at 5' and 3'; ssRNA
[1] = biological target: T1, hPUF_MT(R5:A_13R)(R5:A_13Y)2(R6:C_13Y)3; assay: EMSA; 13R about 10 times greater; conditions: label: Alexa680 at 5' and 3'; ssRNA
T1 chain: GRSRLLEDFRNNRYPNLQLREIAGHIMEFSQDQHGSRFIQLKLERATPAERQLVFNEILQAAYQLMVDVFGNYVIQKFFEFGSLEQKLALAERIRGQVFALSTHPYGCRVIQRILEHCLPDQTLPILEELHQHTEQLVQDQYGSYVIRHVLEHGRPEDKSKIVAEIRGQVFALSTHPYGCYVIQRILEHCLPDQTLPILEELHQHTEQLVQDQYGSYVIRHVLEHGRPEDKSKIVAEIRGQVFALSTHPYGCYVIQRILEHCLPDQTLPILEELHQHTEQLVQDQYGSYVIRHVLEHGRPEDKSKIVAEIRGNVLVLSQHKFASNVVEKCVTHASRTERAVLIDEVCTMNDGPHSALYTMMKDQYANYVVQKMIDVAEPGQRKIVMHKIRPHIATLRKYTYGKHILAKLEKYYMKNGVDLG

Q: Which binding signal (hPUF_MT(F856A)) does the source give for CCAGAAUUGUAUAUAUUCG here?
A: The binding signal was ~0.1 fold of WT.

Q: What about the binding signal (hPUF_MT(F865A)) of the same sequence?
A: The binding signal was ~0.1 fold of WT.

Q: For CCAGAAUUGCACACAUAUUCG, which binding signal [1] is on record?
A: The binding signal was ~0.1 fold of 13R protein.
